# ELG1 repair inh: qHTS screen for small molecules that inhibit ELG1-dependent DNA repair in human embryonic kidney (HEK293T) cells expressing luciferase-tagged ELG1; Potency, µM (doses to about 46.1 µM), usual class: inhibitors; HEK293T ELG1-luciferase reporter, luminescence, 16 h; DNA damage induced by 5-fluorouridine; 2.3% of 330,000 active; further: nearly all actives have a fitted effect of over 55% in size
#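 Luminescence from the luciferase reporter, measured 30 min after ONE-Glo reagent at room temperature, was the read-out. Beforehand, 2,000 cells per well were exposed for 16 hr at 37 °C to 5-fluorouridine together with compound or vehicle.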
# DT40 TDP1 CPT: qHTS for Inhibitors of human tyrosyl-DNA phosphodiesterase 1 (TDP1): qHTS in cells in presence of CPT; chicken DT40 Tdp1-/-;hTDP1 cells + 20 nM CPT, ATP luminescence, 48 h; Potency, µM (top dose mostly 46.2 µM), usual class: inhibitors; 12% of 420,000 active; AID 686979, 2013; further: nearly all actives have a fitted effect of over 55% in size
#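 Chicken DT40 Tdp1-/- cells complemented with human TDP1, 400 cells/well, exposed to compounds plus 20 nM camptothecin for at least 48 h at 37 C; viability read as ATP content by CellTiter-Glo luminescence.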
# Gal4-VP16 FLuc: VP16 counterscreen qHTS for inhibitors of ROR gamma transcriptional activity; Drosophila S2 Gal4-VP16 UAS-luciferase, luminescence, 20 h; Potency, µM (titrated, usually from 53.6 µM), most hits filed as inhibitors; 3.5% of 310,000 active;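 further: Gal4-VP16 expression switched on by copper sulfate through the metallothionein promoter; nearly all actives have a fitted effect of over 50% in size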
# DT40 TDP1 no CPT: qHTS for Inhibitors of human tyrosyl-DNA phosphodiesterase 1 (TDP1): qHTS in cells in absence of CPT; AID 686978, 2013; 15% of 420,000 active; Potency, µM (series often up to 46.2 µM), most hits filed as inhibitors; DT40 Tdp1-/- hTDP1 cells, no CPT, ATP luminescence, 48 h; further: nearly all actives have a fitted effect of over 55% in size
#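 Cells were dispensed at 400 per well, compounds added by pin tool, plates incubated ≥48 hr at 37 °C, then CellTiter-Glo added for 30 min at room temperature before luminescence reading. Line: DT40 Tdp1-/- complemented with hTDP1; camptothecin omitted.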
# IL1B secr inh: qHTS for Inhibitors of Inflammasome Signaling: IL-1-beta AlphaLISA Primary Screen | activity change, % at 57.5 µM | 4.7% of 360,000 active | THP-1 LPS/ATP IL-1B secretion, AlphaLISA, 16 h; hits give low values; in the data active means activity change below about -50%; inconclusive means mostly about -30% to -49%
#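 Secreted IL-1B measured by AlphaLISA bead assay after 16 h compound exposure of THP-1 cells; compounds (final up to 57.5 uM) added 1 h before LPS (250 ng/mL) and ATP (1.25 mM) stimulation; lower signal means less secretion.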
# RORg inh: qHTS for inhibitors of ROR gamma transcriptional activity; Nuclear receptor ROR-gamma (Mus musculus), P51450; Drosophila S2 Gal4-RORgamma UAS-luciferase reporter, 20 h; Potency, µM (titrated, usually from 53.6 µM), usual class: inhibitors; 5.4% of 310,000 active; AID 2551, 2010; further: nearly all actives have a fitted effect of over 60% in size
# Target sequence (P51450 whole entry, looked up, the tested form may be a part): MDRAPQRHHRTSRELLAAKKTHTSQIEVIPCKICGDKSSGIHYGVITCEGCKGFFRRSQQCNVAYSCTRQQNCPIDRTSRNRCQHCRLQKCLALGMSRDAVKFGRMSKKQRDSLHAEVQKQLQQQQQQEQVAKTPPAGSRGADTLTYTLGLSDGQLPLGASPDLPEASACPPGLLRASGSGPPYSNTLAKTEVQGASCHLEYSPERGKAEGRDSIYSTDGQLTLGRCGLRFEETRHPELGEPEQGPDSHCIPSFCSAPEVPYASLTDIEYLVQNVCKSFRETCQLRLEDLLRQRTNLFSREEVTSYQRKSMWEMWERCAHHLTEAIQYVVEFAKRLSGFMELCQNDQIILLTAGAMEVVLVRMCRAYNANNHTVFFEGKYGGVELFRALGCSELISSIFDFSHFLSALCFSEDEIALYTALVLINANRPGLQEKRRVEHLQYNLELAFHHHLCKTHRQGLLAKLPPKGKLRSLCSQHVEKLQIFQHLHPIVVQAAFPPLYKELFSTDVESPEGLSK
#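 Compounds are pin-transferred onto Drosophila Schneider cells expressing a copper-inducible Gal4–ROR gamma transactivation domain fusion. After 1 hr, copper sulfate is added to 700 uM final; luciferase is read 20 hr later.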
# A number is an active result; – = inactive; ? = inconclusive; · = no result given; [ ] = dose if it differs, or a comment. The list is not random: actives were taken first. Their share in the collection is about 21%. Unless noted, the call rests on the fitted dose curve; in most records, active means well fitted curve in the direction sought with a large enough effect; inconclusive means small, poorly fitted or top-dose-only effect, or another doubt; inactive means no such curve, though single readings can be large; an effect the other way counts as inactive or inconclusive.
SMILES,ELG1 repair inh,DT40 TDP1 CPT,Gal4-VP16 FLuc,DT40 TDP1 no CPT,IL1B secr inh,RORg inh
CC(C)=CNNC(=O)c1ccc(O)cc1,·,–,·,–,·,·
COc1ccc(OCC(=O)Nc2ccc(N3CCN(C(=O)c4ccccc4)CC3)c(Cl)c2)cc1,12µM,?,?,12µM,–,–
C=CCOn1c(=O)c(-c2ccc(OC)c(OC)c2)[n+]([O-])c2ccccc21,–,?,–,?,–,–
CC(=O)Nc1cccc(NC(=O)c2ccccc2Cl)c1,·,–,·,–,–,·
COc1cccc(CNC(=O)Cn2ncn3nc(-c4cccs4)cc3c2=O)c1OC,·,–,·,–,·,·
Cc1ccc(NC(=O)Cn2c(SCc3ccc(F)cc3)nc3cccnc32)cc1F,·,–,·,–,·,·
Cc1c(C(=O)Nc2ccc(F)cc2)nnn1-c1cccc(C(F)(F)F)c1,5.8µM,7.31µM,15.8µM,9.2µM,–,?
C/C(CC(=O)Nc1cc(C)ccn1)=N\NC(=O)c1cccc(F)c1,–,–,–,–,–,–
COc1cc(NC(=O)COc2ccc(Cl)cc2)ccc1-c1cc2ccccc2oc1=O,?,4.1µM,–,4.6µM,–,–
O=S(=O)(c1ccc(NC(=S)N2CCN(c3ccc(O)cc3)CC2)cc1)N1CCOCC1,8.2µM,?,–,12µM,–,–
Cc1ccc(C(=O)NCC(c2cccs2)S(=O)(=O)c2cccs2)cc1 (stereo not drawn),·,20.6µM,·,9.2µM,·,·
COc1cc(C(=O)NC(c2ccccc2Cl)c2cc(Cl)c3cccnc3c2O)cc(OC)c1OC (stereo not drawn),·,13µM,·,20.6µM,·,·
c1ccc(CCNc2cc(-c3ccc4ccccc4c3)nc3ccnn23)nc1,·,?,·,?,–,·
O=C(CCc1ccc(S(=O)(=O)N2CCOCC2)cc1)N/N=C/c1ccc(O)c(O)c1O,–,?,–,?,–,–
CCCCN(C(=O)CCn1c(=O)oc2ccccc21)c1ccccc1,–,18µM,–,?,–,–
CC(=O)Oc1ccc(C2C3=C(CC(C)(C)CC3=O)Nc3cc4c(cc32)OCCO4)cc1 (stereo not drawn),–,–,–,–,?,–
Cc1nn(-c2nc(-c3ccc(F)cc3)cc(C(F)(F)F)n2)c(C)c1Cl,·,18.4µM,·,18.4µM,·,·
O=C(COC(=O)/C=C/c1ccc(Cl)c(Cl)c1)NC1CCS(=O)(=O)C1 (stereo not drawn),–,10.3µM,·,18.4µM,–,·
CCc1ccc2c(c1)-c1ccccc1S(=O)(=O)N2CC(=O)N1CCC(C)CC1,·,16µM,·,18µM,·,·
Cc1csc2nc(COC(=O)CNC(=O)c3ccccc3Cl)cc(=O)n12,·,–,·,–,·,·
C=CCn1c(-c2c(C)nc3cc(C)ccn23)n[nH]c1=S,–,–,?,–,–,?
COc1cc(OC)cc(C2=Cc3ccccc3C(CC(C)=O)N2c2ccc(-c3cncnc3)cc2)c1 (stereo not drawn),·,18.4µM,·,16.4µM,–,·
Cc1ccc([C@H]2C[C@@H](O)[C@H](n3cc(COC(=O)c4ccccc4)nn3)CN2C(=O)c2cccs2)cc1,·,?,·,26µM,–,·
COC(=O)c1cc(Br)ccc1N(Cc1cc(OC)cc(OC)c1)S(C)(=O)=O,–,?,·,16µM,–,·
Nc1c(C(=O)NCCc2ccccc2)nnn1CC(=O)Nc1ccc(Cl)cc1,·,–,·,–,·,·
SMILES,ELG1 repair inh,DT40 TDP1 CPT,Gal4-VP16 FLuc,DT40 TDP1 no CPT,IL1B secr inh,RORg inh
CC(C)CN1CCC1(C)C(=O)Nc1cccc(C#N)c1 (stereo not drawn),·,–,·,–,–,·
CC1(C(=O)N2CCCCC2)CCN1C(=O)c1ccccc1CCc1ccccc1 (stereo not drawn),·,?,·,15µM,–,·
COc1ccc(-n2c(SCC(=O)NCc3ccccc3)nc3c([nH]c4ccccc43)c2=O)cc1,·,18.4µM,·,?,·,·
COc1ccccc1N1CCN(C(=O)C2CCN(S(=O)(=O)c3ccccc3)CC2)CC1,–,–,–,–,–,–
CC(C)NC(=O)c1cccc2c(-c3ccc(F)c(F)c3)coc12,·,?,·,21µM,–,·
COc1ccc(Br)cc1CNC(=O)CSc1n[nH]c(-c2ccccc2)n1,·,13µM,·,21µM,·,·
CN(C)Cc1ccc(F)cc1Sc1ccc(Cl)cc1Cl,–,?,–,?,–,–
Cc1cc(NS(=O)(=O)c2ccc(NC(=O)/C=C/c3ccc(C)o3)cc2)nc(C)n1,–,15µM,–,18µM,–,–
S=c1[nH]nc(-c2ccc(Br)cc2)n1-c1ccc(Br)cc1,–,–,?,–,–,11µM
CC(=O)Nc1cc(-c2nc3ccccc3o2)ccc1Cl,?,–,–,–,–,?
CCCCSc1nc2sc3c(c2c(=O)[nH]1)CCC3,–,–,–,–,–,–
Cc1noc(C)c1-c1nc(NC2CCNCC2)c2ccccc2n1,·,?,–,?,·,–
O=C(Nc1cc(Cl)ccc1Cl)N1CCCC1,–,21µM,–,18µM,–,–
Cc1ccc(Cl)cc1Nc1nc(-c2sc(NC(=O)c3cccc(Cl)c3)nc2C)cs1,–,·,–,·,·,?
CCOC(=O)[C@H]1[C@H]2COc3ccc(Cl)cc3[C@@H]2N2C(=O)CN(Cc3ccco3)C(=O)[C@@]12C,–,26µM,·,?,–,·
CCOC(=O)c1cc(-c2ccccc2)n(CCC(=O)N2CCN(c3ccccc3OC)CC2)c1C,?,12µM,?,8.2µM,?,?
CCOC(=O)c1oc2cc(O)ccc2c(=O)c1-c1ccccc1OC,–,–,–,–,–,–
Cc1ccc(S(=O)(=O)N2CCN(C(=O)COC(=O)c3ccc(O)cc3)CC2)c(C)c1,–,–,·,?,–,·
CCCCNC(=O)C1(C)CCN1Cc1cccc2c(OC)cc(C(=O)OCC)cc12 (stereo not drawn),·,?,·,13µM,?,·
O=C1NC(=O)C2(CCCCCCC2)N1,·,–,·,–,–,·
O=C(NNC(=O)c1ccccc1O)c1ccc(S(=O)(=O)Nc2ccccc2)cc1,–,?,·,16µM,–,·
COc1ccccc1OCc1n[nH]c(=S)n1Cc1ccccc1,–,–,–,–,–,–
Cc1ccccc1C(=O)NCC(=O)NNC(=S)NC(=O)c1ccccc1C,–,–,?,?,–,5.62µM

# Screens as filed in PubChem BioAssay.
